An excerpt weighted towards active compounds, which were near 3.7% of everything screened.
Tau fibril ThT: qHTS for Inhibitors of Tau Fibril Formation, Thioflavin T Binding | recombinant tau K18 P301L, heparin-induced fibrillization, ThT fluorescence | Potency, µM (series often up to 57.4 µM), inactives show at the top dose activity, negative = inhibition, usual class: inhibitors | actives 2.1% (n = 270,000) | AID 1460, 2008; note: % is set by controls: 0 for no effect and ±100 for the full control effect; nearly all actives have a fitted effect of over 55% in size
Target sequence (P10636 561-689 P618L limits assumed): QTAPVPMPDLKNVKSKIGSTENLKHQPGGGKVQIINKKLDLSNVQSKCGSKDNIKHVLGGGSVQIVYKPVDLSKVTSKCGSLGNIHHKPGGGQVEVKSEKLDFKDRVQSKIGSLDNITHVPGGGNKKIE
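ThT emission at 510 nm, taken 1 hr after adding 30 uM dye, quantifies aggregates formed when 20 uM heparin acts on human tau K18 P301L for 6 hr at 37 C.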
Tau FP inhib: qHTS for Inhibitors of Tau Fibril Formation, Fluorescence Polarization | Microtubule-associated protein tau (Homo sapiens), P10636 | K18 P301L tau heparin fibrillization, Alexa594 FP, 6 h | Potency, µM (doses to about 57.7 µM), inactives show at the top dose activity, negative = inhibition, usual class: inhibitors | actives 0.39% (n = 280,000); note: % is set by controls: 0 for no effect and ±100 for the full control effect; nearly all actives have a fitted effect of over 55% in size
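Compound effects on tau fibrillization are measured by Alexa 594 fluorescence polarization (ex 555, em 632 nm). K18 P301L tau is used at 15 uM with 0.24 uM labeled tracer, and 20 uM heparin induces aggregation over 6 hr at 37 C.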
Tau fluor counter: Counterscreen qHTS for Inhibitors of Tau Fibril Formation, Fluorescence Polarization. tau K18 P301L (four-repeat tau fragment) Alexa594 fluorescence, heparin fibrillization. actives 0.93% (n = 280,000). Potency, µM (doses to about 57.7 µM), for inactives: at the top dose activity change, negative = decrease; note: % is set by controls: 0 for no effect and ±100 for the full control effect; nearly all actives have a fitted effect of over 55% in size
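Human K18 P301L tau (15 uM unlabeled plus 0.24 uM Alexa 594-labeled, final) in 100 mM sodium acetate pH 7 was mixed with compound and 20 uM heparin and incubated 6 hr at 37 C.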
HTT cytoprotect: qHTS Multiplex Assay to Identify Dual Action Probes in a Cell Model of Huntington: Cytoprotection (ATP). PC12 HTT-Q103 induced, cytoprotection, ATP luminescence, 40 h. Potency, µM (highest dose often 56.4 µM), without a hit: cytoprotection (ATP increase), most hits filed as activators. actives 0.14% (n = 230,000); note: % of control where 0% means no effect; nearly all actives have a fitted effect of over 45% in size
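PC12 cells with ecdysone-inducible HTT exon 1 Q103-GFP, induced with 100 nM tebufenozide and co-treated with library compounds in a dose series (1536-well, 1500 cells/well). Cytoprotection read as ATP content by ATPlite luminescence.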
HttQ103 aggreg: qHTS Multiplex Assay to Identify Dual Action Probes in a Cell Model of Huntington: Aggregate Formation (GFP); PC12 HttQ103-GFP aggregates, Acumen cytometry, 40 h; Potency, µM (doses to about 46.1 µM), without a hit: at the top dose activity change, negative = inhibition, actives largely listed as inhibitors; actives 1.1% (n = 220,000); note: % is set by controls: 0 for no effect and ±100 for the full control effect; nearly all actives have a fitted effect of over 60% in size
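Quantitative HTS on tebufenozide-induced (100 nM) PC12 cells stably expressing polyQ103 Huntingtin exon 1–GFP. Reduction of bright GFP aggregates, detected by laser scanning cytometry after lysis, identified actives across the titration.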
* = called active by the depositor; ? = inconclusive; · = no result given; ! = a repeat was not active; [ ] = remark or other dose. Calls come from the whole dose curve; as a rule, active = well fitted curve in the direction sought with a large enough effect; inconclusive = small, poorly fitted or top-dose-only effect, or another doubt; inactive = no such curve, though single readings can be large; an effect the other way counts as inactive or inconclusive. Potency is the fitted concentration of half-maximal effect.

SMILES	Tau fibril ThT	Tau FP inhib	Tau fluor counter	HTT cytoprotect	HttQ103 aggreg
O=C(CCN1C(=O)COc2ccccc21)NCCCN1CCN(c2ccccc2F)CC1	-1.7%	-1.4%	-3.1%	-34.4%	3.16µM*
Fc1ccc(Nc2ncnc3sc4c(c23)CCC4)cc1	?	-7.3%	-26.6%	-24.1%[10 µM]	?
CC(C)(C)CC(C)(C)c1cc(O)c(O)c(CN2CCCCC2)c1	·	·	·	-6.9%[10 µM]	·
Cc1cc2c(cc1C)N(C(=O)CSc1nncn1C)C(C)(C)c1ssc(=S)c1-2	20µM*	3.8%	-21.7%	12.6%[10 µM]	-2.9%
COc1cc(/C=C2\S/C(=N/S(=O)(=O)c3ccccc3)NC2=O)c([N+](=O)[O-])cc1OC	14.1µM*	?	?	6.7%[10 µM]	27.1%
COc1ccc(OC)c(Nc2nc(-c3sc(N)nc3C)cs2)c1	11.2µM*	-9.1%	14.1µM*[quencher]	-16.3%[10 µM]	-22.8%
Cc1nc2ccccn2c1-c1csc(NCc2ccco2)n1	?	-10.6%	-17.0%	15.8%	5.62µM*
COc1ccc(Br)c2c1-c1nc(NC(=O)c3ccc(F)cc3)sc1C2	-14.8%	-6.8%	-26.0%	·	·
CN(C)CCNCCN	·	·	·	5.3%[10 µM]	·
CSc1cccc(Nc2cc(C(=O)NC3CCCCC3)c3ccccc3n2)c1	2.3%	-4.5%	?	·	·
CCN1CC2=C(OC(N)=C(C#N)C2c2ccccc2)/C(=C\c2ccccc2)C1 (stereo not given)	?	-8.4%	-13.4%	0.6%	24.5%
Cc1cc(Nc2cccc(Cl)c2)nc2ccc(NC(=O)Cc3cccc(C(F)(F)F)c3)cc12	?	?	3.98µM*[quencher]	·	·
Cc1ccc(CNS(=O)(=O)c2cc3c(cc2Cl)NC(=O)CO3)o1	10.7%	-1.4%	1.4%	·	·
COC(=O)[C@H]1C(OC)[C@@H](OC(=O)c2cc(OC)c(OC)c(OC)c2)C[C@@H]2CN3CCc4c([nH]c5cc(OC)ccc45)[C@H]3C[C@H]21 (stereo not given in full)	10µM*	?	?	·	·
Cc1ccc(/C=N/Nc2nncc(-c3ccccc3)n2)o1	?	-2.6%	-14.4%	-31.0%	13.2%
O=C(Nc1cccc(S(=O)(=O)N2CCCCCC2)c1)c1cc(=O)c2ccccc2o1	-9.4%	?	14.1µM*[quencher]	-38.9%	20µM*
CC1CCCCN1S(=O)(=O)c1ccc(C(=O)Nc2ccccc2-c2nc3ccccc3s2)cc1 (stereo not given)	10.0%	7.4%	-0.2%	·	7.7%
CC(=O)c1cccc(NC(=O)Cn2c(=O)c(CNc3ccc(C)cc3)cc3cc4c(cc32)OCCO4)c1	-17.0%	?	17.8µM*[quencher]	·	·
CN(c1ncnc(N)c1[N+](=O)[O-])C1CCS(=O)(=O)C1 (stereo not given)	-1.4%	5.0%	3.6%	-12.0%	4.47µM*
O=[N+]([O-])c1ccc2nc(/C=C/c3ccc(Cl)cc3)[nH]c2c1	12.6µM*	-1.5%	?	-63.2%	?
O=C(N/N=C/c1ccc(O)c(O)c1)c1ccc(CSc2cccc3cccnc23)cc1	?	11.7%	22.4µM*[quencher]	3.4%	·
COc1ccc(Nc2ccc3cc(S(=O)(=O)N4CCCC4)ccc3n2)cc1Cl	?	6.6%	2.82µM*[quencher]	·	·
CCOc1ccc(C(=O)N/N=C(/C)C2C(=O)c3ccccc3C2=O)cc1	1.78µM*	1.5%	-19.5%	9.9%[10 µM]	10µM*
Fc1ccc(Nc2ncnc3sc4c(c23)CCC4)cc1F	?	-8.5%	?	-18.5%[10 µM]	10µM*
CC(=O)c1cccc(NC(=O)NNC(=O)c2ccc(Cl)cc2Cl)c1	-10.3%	-0.5%	-2.0%	-23.0%	11.2µM*
SMILES	Tau fibril ThT	Tau FP inhib	Tau fluor counter	HTT cytoprotect	HttQ103 aggreg
CCCCC1=CC2=C(c3ccco3)C(=O)C(C)(OC(=O)c3ccc(OC)cc3)C(=O)C2=CN1Cc1ccc(OC)cc1 (stereo not given)	14.1µM*!	?	0.3%[11.6 µM]	-13.1%[10 µM]	-14.4%[9.22 µM]
CN(c1cccc(NC(=O)c2ccc(N(C)S(=O)(=O)c3ccccc3)cc2)c1)S(C)(=O)=O	-5.2%	-11.5%	-20.0%	18.8%[10 µM]	?
CCN(CC)CCNC(=S)NC(=O)c1cn(-c2ccccc2)nc1-c1ccc(OC)cc1	4.3%	?	?	-11.4%	?
CCOC(=O)c1sc2nc3c(SCCC#N)cc(C(=O)c4cc(F)ccc4O)cn3c(=O)c2c1C	?	-15.7%	?	15.9%[10 µM]	20.0%
CC1=CN2C(=N)/C(=C/c3ccc(Sc4ccc(Cl)cc4)o3)C(=O)N=C2S1	12.6µM*	-9.3%	?	11.5%[1.9 µM]	20.1%
COc1ccccc1C1=NNC(=Nc2cccc(S(=O)(=O)N(C)C)c2)SC1	?	?	-22.7%	?	11.2µM*
CN(CC(=O)Nc1ccc(F)cc1F)S(=O)(=O)c1ccc(C(=O)N2CCOCC2)s1	-5.5%	-1.8%	-8.4%	·	·
Cc1cccc(Nc2ncnc3ccccc23)c1	-17.6%	-8.1%	-7.7%	-6.6%[10 µM]	12.6µM*
CCc1ccc(C(=O)c2cn(Cc3ccccc3)c3cc(OC)c(OC)cc3c2=O)cc1	?	7.9%	-16.8%	·	·
COC(=O)C1=C(C)N(Cc2ccccc2)C2=C3C(=O)CCCC3[C@@](O)(C(=O)OC)C(=O)N2C1c1ccccc1 (stereo not given in full)	-8.6%[11.5 µM]	1.2%[11.6 µM]	-8.6%[11.6 µM]	-17.8%[10 µM]	·
O=[N+]([O-])c1cc(Cl)cc(/C=N/NC(=S)Nc2ccc(S(=O)(=O)N3CCOCC3)cc2)c1O	10µM*	6.1%	?	23.8%[10 µM]	3.3%[9.22 µM]
C/C(=N\NC(=O)c1ccncc1)c1cc2ccccc2o1	-5.6%	-11.4%	1.9%	-29.1%	5.6%
N#C/C(=C\Nc1ccccn1)C(=O)c1ccco1	·	·	·	-0.2%[10 µM]	·
FC(F)(F)c1cnc(C(c2ccccn2)c2ncn[nH]2)c(Cl)c1 (stereo not given)	-5.9%	-4.7%	-0.6%	12.7%[10 µM]	12.6µM*
COc1ccc(/C=N/Nc2ccc(C(=O)O)cc2)cc1Br	7.08µM*	6.6%	?	-37.1%	17.9%
CC(C)(C)C1CCC2(CC1)C(C#N)=C(SCC(=O)Nc1ccccc1)NC(=O)C2C#N (stereo not given)	5.9%	22.4µM*	?	-46.2%	?
COCC(C)NC(=O)c1cc2cccc([N+](=O)[O-])c2[nH]1 (stereo not given)	·	16.3%	-5.2%	9.3%[10 µM]	10.2%[9.22 µM]
Clc1cccc(N/N=C/c2ccc(N3CCOCC3)cc2)c1	?	14.3%	?	-20.1%	15.2%
CCOC(=O)c1sc(NC(=O)c2cc(-c3ccccc3)nc3ccccc23)c(C#N)c1C	?	-0.7%	?	-91.2%	7.08µM*
O=S(=O)(Nc1ccc(-n2cccc2)cc1)c1ccc(Cl)c(Cl)c1	-8.6%	14.1µM*	?	-19.4%[10 µM]	-6.0%[9.22 µM]
O=C(O)c1cccc(NS(=O)(=O)/C=C/c2ccccc2)c1	-4.5%	8.1%	0.5%	-2.2%	8.3%[9.22 µM]
COc1ccc(NC(=O)c2ccco2)cc1NC(=O)c1cccc(C)c1OC	?	7.0%	-29.0%	·	·
COc1nc(/C=C/N(C)C)c([N+](=O)[O-])c(OC)n1	8.91µM*	-5.5%	?	2.7%[10 µM]	-6.3%[9.22 µM]

Screening data: PubChem BioAssay, National Center for Advancing Translational Sciences (NCATS)
